# Results reported in PubChem BioAssay AID2314 (National Center for Advancing Translational Sciences (NCATS), 2010).
# In all, about 300,000 compounds went through this assay and about 37,000 (12%) were called active. The sample as a whole holds a higher share of actives than the screen did. A number with no mark means an inactive call. No stated cut-off is given here; in the data, active means max response mostly above about 13% (no sharp cut-off); inactive means mostly below about 14%.
# Assay: Cycloheximide Counterscreen for Small Molecule Inhibitors of Shiga Toxin; further: read at 38.3 µM for the half of the compounds with a filed dose; 0% is about no effect
# Conditions: cell reporter, cycloheximide protein synthesis inhibition counterscreen; hits give high values
row,SMILES,max response
1,Cc1ccc(CN(CC(=O)NC2CCCCC2)C(=O)c2csnn2)cc1,-2.39%
2,CC(=O)c1cccc(S(=O)(=O)N2CCC(n3nnc4cc(F)ccc43)CC2)c1,-0.975%
3,CN(CCc1ccccc1)c1ccc([N+](=O)[O-])cn1,0.432%
4,Cn1cccc1C(=O)N1CCc2ccccc2C1,15.5% (active)
5,CC(=O)OCc1cc2cc(C)ccc2[nH]c1=O,-2.45%
6,COc1ccc(N(CC(=O)Nc2ccc(F)c(F)c2)S(=O)(=O)c2c(C)[nH]c(=O)[nH]c2=O)cc1,-1.45%
7,O=c1[nH]c(NCCO)nnc1Cc1ccc(Cl)cc1,-3.78%
8,Cc1cc(C)cc(NC(=O)CSCc2cnn(-c3ccccc3)c2-n2cccc2)c1,16.3%
9,COc1cccc(NC(=O)Cn2c3ccc(F)cc3c3nc4n(c(=O)c32)CCS4)c1,4.56%
10,COC(=O)c1cccc([N+](=O)[O-])c1CS(=O)(=O)c1ccc(C)cc1,1.48%
11,COc1ccc(C(=O)COC(=O)Cn2cnc3c2c(=O)n(C)c(=O)n3C)c(OC)c1,-1.6%
12,CCOC(=O)c1ccc(NC(=O)CSc2nnc(COc3ccccc3OC)n2C)cc1,4.99%
13,Cc1nc2ccc(C(=O)N3CCSCC3)cc2s1,11.3% (active)
14,COc1ccc2oc(=O)c(C(=O)NCc3ccccn3)cc2c1,30.2% (active)
15,Cc1c(C)c2ccc(OCC(=O)N3CCC(C(=O)O)CC3)c(C)c2oc1=O,-2.07%
16,O=C(CSCC(=O)Nc1cccc([N+](=O)[O-])c1)Nc1ccccc1,7.14%
17,CCOC(=O)c1ccc(N=C2SC(C(=O)NC)CC(=O)N2CCc2ccccc2)cc1 (configuration not stated),1.86%
18,CC(=O)c1sc2nc(SCC(=O)N3CCCCC3)[nH]c(=O)c2c1C,-3.21%
19,N#C/C(=C\c1ccc(N2CCOCC2)o1)C(=O)N1CCOCC1,1.71%
20,O=C(Nc1nc(-c2cccnc2)cs1)c1ccccc1F,45.8% (active)
21,Cc1ccc2nc(C)c3c(c2c1)N(c1ccccc1)CC3,-1.78%
22,O=C1N/C(=C/c2cccn2-c2ccccc2)C(=O)N1c1cccc(Cl)c1,34.8% (active)
23,Cc1cccc(NC(=O)Nc2cccc(Oc3c(F)c(F)c(F)c(F)c3F)c2)c1,7.92%

row,SMILES,max response
1,Nc1ccc(N=Nc2ccccc2Cl)c(N)n1,25.9% (active)
2,O=C(O)CC(CC(=O)N1CCOCC1)c1ccccc1 (configuration not stated),-2.32%
3,CC(C)(C)c1ccc(/C=C/C(=O)NC2CCS(=O)(=O)C2)cc1 (configuration not stated),5.09%
4,O=C(Nc1ccc2c(c1)OCO2)C1CC(c2c(F)cccc2Cl)=NO1 (configuration not stated),31.8% (active)
5,COc1cc2c(cc1NC(=O)COC(=O)/C=C/c1ccccc1)oc1ccccc12,0.0459%
6,Cc1cccc(-c2nc3c(c(SCC(=O)N4CCOCC4)n2)CCCC3)c1,-3.15%
7,O=C1c2ccccc2C(=O)C1c1ccccc1,6.52% (active)
8,O=C(C1CCN(S(=O)(=O)c2ccc(Br)s2)CC1)N1CCN(c2ccccc2)CC1,-2.23%
9,O=[N+]([O-])c1cc(C(F)(F)F)ccc1NCCc1ccncc1,9.83%
10,O=C(NNS(=O)(=O)c1ccccc1)c1cnn(-c2ccc(Cl)cc2)c1C(F)(F)F,1.19%
11,CCOC(=O)c1c(C)nc2c(c1C)c(=O)oc1ccccc12,14.3% (active)
12,N#C/C(=C/c1cccc([N+](=O)[O-])c1)c1nnc2n1CCCCC2,-4.02%
13,COC(=O)c1nc(NC(=O)c2ccc(F)cc2)n[nH]1,-1.65%
14,CC(C)c1ccc(C(=O)OC2CCOC2=O)cc1 (configuration not stated),6.8%
15,COc1ccccc1CN1CCNC(=O)C1CC(=O)N(C)CC1CCOCC1 (configuration not stated),-1.38%
16,COc1ccc(NC(=O)c2ccccc2[N+](=O)[O-])cc1OC,3.51%
17,COc1cc2c(cc1OC)CC1(CCCCC1)N=C2,-2.87%
18,COc1ccc(NC(=O)CS(=O)(=O)c2ccccc2)cc1,26.3% (active)
19,Cc1ccc(C(=O)N2CCC(n3nccc3NC(=O)Nc3cccc(F)c3)CC2)cn1,-3.88%
20,CCCCCN1CC(O)=C(c2nc(-c3ccc(Cl)cc3)cs2)C1=N,-0.837%
21,CNC(=S)N/N=C/c1cn(Cc2ccc(C)cc2)c2ccccc12,3.75%
22,COc1ccc(C2/C(=C(/O)c3ccc4c(c3)CC(C)O4)C(=O)C(=O)N2Cc2ccncc2)cc1 (configuration not stated),-3.17%
23,COc1ccccc1NC(=O)c1ccc(N2CC3CC(C2)c2cccc(=O)n2C3)c(NC(=O)c2cccnc2)c1 (configuration not stated),-5.5%

row,SMILES,max response
1,CCCCCC1CC(COc2ccccc2)OC1=O (configuration not stated),-2.67%
2,Cc1ccc(C(=O)NCCc2nnc(SCC(=O)Nc3cccc(C(=O)O)c3)n2C)cc1,-0.755%
3,FC(F)(F)c1ccnc(Oc2ccc(C3=NCCS3)cc2)c1,42.3% (active)
4,CCC1=C(OC(=O)N(CC)CC)N2C(=O)OC(=NCCc3c[nH]c4ccccc34)[C@]2(C)[C@H]2C1=CC[C@H]1C(=O)N(CC)C(=O)[C@H]12,-4.31%
5,COC(=O)c1nc2n(n1)C(c1ccc([N+](=O)[O-])cc1)C(C(=O)Nc1ccc(Cl)cc1)=C(C)N2 (configuration not stated),-2.4%
6,[2H]C(CCOS(N)(=O)=O)c1ccccc1 (configuration not stated),-0.0595%
7,C=CCN1C(=O)C(Cc2cccc(Cl)c2)S/C1=N/N=C/c1ccco1 (configuration not stated),6.81%
8,C[N+](C)(C)CCNC(=O)c1cc[n+](Cc2ccccc2)c(/C=N/O)c1,-2.41%
9,CCc1ccc2c(c1)C(c1ccc([N+](=O)[O-])cc1)=NNC(c1ccccc1)=N2,33.3% (active)
10,CC(=O)c1cc(C#N)c(SCC(=O)C(C)(C)C)nc1C,55.2% (active)
11,COc1cc(N/C=C2\CC(=O)NC(C)=C2C#N)cc(OC)c1OC,-2.39%
12,Cc1ccc(/C=C2/SC(=S)N(CCC(=O)NCCCN3CCOCC3)C2=O)cc1,11.5% (active)
13,Oc1ccc(N2CCN(C(=S)NCc3ccccc3)CC2)cc1,-5.44%
14,O=C(CSc1ccc(-c2ccco2)nn1)Nc1cccc(F)c1,26% (active)
15,CCn1nc(C)cc1C(=O)N1CCCC(C(=O)c2cccc(OC)c2)C1 (configuration not stated),2.78%
16,O=C(NC1CC1)c1cccc(Br)c1,-2.43%
17,CCOC(=O)N1CCN(Cc2nc(Cc3cccc(C(F)(F)F)c3)no2)CC1,9.29%
18,CCc1nn(CC(=O)N2CCN(CC)CC2)c(=O)c2cccn12,-0.288%
19,c1ccc2c(c1)CCc1snnc1-2,-1.75%
20,COc1ccc(OCCC(=O)c2ccc(OC)cc2)cc1,4.64%
21,O=C(Cn1c(COc2ccccc2)nc2ccccc21)Nc1cc(Cl)c(Cl)cc1Cl,6.88%
22,O=C(c1cccs1)N1CCC(c2nc3ccccc3s2)CC1,-1.42%
23,Cc1cc(Br)ccc1NC(=O)c1cnc(N2CCN(c3ccccn3)CC2)c2ccccc12,-4.22%

row,SMILES,max response
1,COc1ccc(OC)c(C(O)c2nc3ccccc3n2C)c1 (configuration not stated),-2.03%
2,Cc1cc(-c2ccc(C)c(S(=O)(=O)NCCCN(Cc3ccccc3)C(C)C)c2)on1,-2.55%
3,CC(=O)c1sc(NC(=O)CCCOc2ccccc2C)nc1C,1.03%
4,COc1ccc(NS(=O)(=O)c2cc3c(cc2C)N(C(C)=O)CCO3)cc1,-2.57%
5,CC(=O)Nc1ccc(S(=O)(=O)NCC2CCC(C(=O)NCCc3ccccc3)CC2)cc1 (configuration not stated),-1.06%
6,CC12CCC(C(=O)N(c3cccc(Cl)c3)C1=O)C2(C)C (configuration not stated),-2.01%
7,NS(=O)(=O)c1ccc(NC(=O)COC(=O)CCc2c[nH]c3ccccc23)cc1,-3.16%
8,Cc1ccc(S(=O)(=O)N(CC(=O)N2CCc3ccccc3C2)c2cccc(Cl)c2)cc1,-3.56%
9,O=C1NC(c2ccccc2)Oc2ccccc21 (configuration not stated),-1.34%
10,N#CC(=C1CCCC1)c1nc(-c2ccc(Cl)cc2)cs1,27.6%
11,Cc1ccc(C(C)C)cc1OCC(=O)Nc1ccccc1N1CCCC1,-0.789%
12,COc1ccc(CCNCc2c(-c3ccccc3)n(C)c3ccccc23)cc1,-3.43%
13,CCOc1ccc(Nc2oc(Cc3ccccc3)nc2C#N)cc1,31.6% (active)
14,Cc1cccn2c(=O)c3cc(C(=O)NCC4CCCO4)c(=N)n(Cc4ccc(F)cc4)c3nc12 (configuration not stated),-1.9%
15,Cc1cccc(NC(=O)N2CCCCCC2)c1C,8.83%
16,C=CCN1CCN(C(=O)CCCc2ccccc2)CC1,1.1%
17,CCc1c(O)nc(SCC(=O)N2CCCCC2)n(-c2ccccc2C)c1=O,-1.43%
18,CCn1c(SCC(=O)Nc2ccc(Br)cc2)nc2sc3c(c2c1=O)CCN(C)C3,9.46%
19,COc1cc(CNc2ncn[nH]2)ccc1OCc1ccccc1C,36.9% (active)
20,CC1(C(=O)NCCc2c[nH]c3ccccc23)C=CC2(CCCCC2)N1C(=O)c1ccccc1 (configuration not stated),17.5%
21,CCC(=O)Nc1ccc(C(=O)Nc2ccc3c(c2)C(=O)N(CC2CCCO2)C3=O)cc1 (configuration not stated),-2.89%
22,Cc1ccccc1-c1n[nH]c(=S)n1C,6.29%
23,S=c1[nH]nc(Nc2ccccc2)s1,1.07%
